# Assay results taken from the supplement of paper PMC7156485.
# Test system: TDF
# Assay: cell number relative to DMSO (% of DMSO); higher = more cells (less growth inhibition / toxicity)
# Conditions: concentration: 10 µM; 24 h
# Summary of the method: (§1)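 For HCC1569 and TDF cells, compounds at 10 µM were applied for 24 h at 37 °C in triplicate in 384-well plates. Cells were fixed in 3.7% formaldehyde, stained for H1.0 and with DAPI, and imaged at ×10 over six fields per well. The endpoint, H1.0 nuclear intensity or cell number, is shown as percent of the plate control using the median of replicates. Positional effects were smoothed for HCC1569 only.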
# 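Wherever H1.0 immunofluorescence intensity relative to DMSO is given: TDF is a line of transformed human dermal fibroblasts of mesenchymal origin.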
# 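Wherever cell number relative to DMSO is given: TDF denotes transformed human dermal fibroblasts of mesenchymal origin.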
row,Structure (SMILES),cell number
1,Oc1cccc(-c2nc(N3CCOCC3)c3oc4ncccc4c3n2)c1,70
2,CC(=O)c1ccc(NC2=C(Cl)C(=O)c3ccccc3C2=O)cc1 [2-(4-acetylanilino)-3-chloronaphthoquinone],8.89
3,Cn1c(=O)c2c(ncn2CC2OCCO2)n(C)c1=O [Doxofylline],106
4,CCCCCCCCCCCCCCCCCCOCC(COP(=O)([O-])OCC[N+](C)(C)C)OC(C)=O (stereo not drawn),115
5,O=C1C(=Cc2ccc(O)c(O)c2)Oc2c1ccc(OC1OC(CO)C(O)C(O)C1O)c2O (stereo not drawn) [Maritimein],94.8
6,CCCCCC(O)C=CC1=C(CC=CCCCC(=O)O)C(=O)CC1 (stereo not drawn) [Prostaglandin B2],109

# Test system: TDF
# Assay: H1.0 immunofluorescence intensity relative to DMSO (% of DMSO); higher = stronger H1.0 induction, active = 120 or more
# Conditions: concentration: 10 µM; 24 h
# Summary of the method: as §1
row,Structure (SMILES),H1.0 immunofluorescence intensity
1,c1ccc(-c2[nH]ncc2-c2ccnc3ccccc23)nc1,94.8 (inactive)
2,COc1cc2c3cc1Oc1c(OC)c(OC)cc4c1C(Cc1ccc(O)c(c1)Oc1ccc(cc1)CC3N(C)CC2)N(C)CC4.Cl.Cl (stereo not drawn),104 (inactive)
3,COc1cc2nc(N3CCN(C(=O)C4CCCO4)CC3)nc(N)c2cc1OC (stereo not drawn) [Terazosin],93.9 (inactive)
4,CC(COc1ccccc1)N(CCCl)Cc1ccccc1.Cl (stereo not drawn) [Phenoxybenzamine.HCl],97.7 (inactive)
5,CC1(C)CC(=O)C2=C(C1)NC(=S)NC2c1cccc(O)c1 (stereo not drawn),152 (active)
6,COc1ccc2c(c1)CC[C@@H]1[C@@H]2CC[C@]2(C)[C@@H](NCCCCCCN3C(=O)C=CC3=O)CC[C@@H]12.O,99.9 (inactive)
7,CC(C=CC1=C(C)CCCC1(C)C)=CC=CC(C)=CC(=O)O [Retinoic Acid],90.8 (inactive)
8,O=S(=O)(c1cccc2cnccc12)N1CCCNCC1,88 (inactive)
9,"CCCCS(=N)(=O)CCC(N)C(=O)O (racemic) [DL-Buthionine-[S,R]-sulfoximine]",97.8 (inactive)
10,CCN(CC)CCCC(C)Nc1c2ccc(Cl)cc2nc2ccc(OC)cc12 (stereo not drawn) [Quinacrine],118 (inactive)
11,O=C1NC(=O)C(=Cc2ccc(-c3ccc(F)cc3O)o2)S1,95.1 (inactive)
12,COc1ccccc1N1CCN(CCCNc2cc(=O)n(C)c(=O)n2C)CC1.Cl [Urapidil hydrochloride],92.7 (inactive)
13,NC(=O)c1ccc2[nH]ccc2c1,101 (inactive)
14,CCCCCC(O)C=CC1C(O)CC(=O)C1CC=CCCCC(=O)O (stereo not drawn) [Prostaglandin E2],95.7 (inactive)
15,C[C@H](N[C@@H](CCc1ccccc1)C(=O)O)C(=O)N1CCC[C@H]1C(=O)O.O.O,101 (inactive)
16,CCCCCC=CCC=CC=CC=CC(SCC(N)C(=O)NCC(=O)O)C(O)CCCC(=O)O (stereo not drawn) [Leukotriene D4],92.1 (inactive)
17,Oc1ccc(Cn2cc[nH]c2=S)cc1 [1-(4-Hydroxybenzyl)imidazole-2-thiol],95.7 (inactive)
18,CS(=O)(=O)O.O=C1Nc2ccc(-c3cccnc3)cc2C1=Cc1ccc[nH]1 [JAK3 Inhibitor VI],108 (inactive)
19,CCCCCCCCCCCCCCSCC(=O)O [Tetradecylthioacetic acid],85.8 (inactive)
20,"OCCOc1ccc(/C(=C(/CCCl)c2ccccc2)c2ccccc2)cc1 [2-{4-[(1Z)-4-chloro-1,2-diphenyl-1-butenyl]phenoxy}ethanol]",100 (inactive)
21,CCCc1cc(=O)oc2c(C(=O)N3CCCc4ccccc43)c(OC)cc(OC)c12,108 (inactive)
22,COC(C(=O)C(O)C(C)O)C1Cc2cc3cc(OC4CC(OC5CC(O)C(O)C(C)O5)C(O)C(C)O4)c(C)c(O)c3c(O)c2C(=O)C1OC1CC(OC2CC(OC3CC(C)(O)C(O)C(C)O3)C(O)C(C)O2)C(O)C(C)O1 (stereo not drawn) [Mithramycin A],109 (inactive)
23,C=C(C)C1CC=C(C(=O)O)CC1 (stereo not drawn) [Perillic acid],96.4 (inactive)
24,COc1cc2ncc(-c3ccccc3)nc2cc1OC [Tyrphostin AG 1296],97.3 (inactive)
25,O=C1NC(=O)C(=Cc2ccc3c(c2)OC(F)(F)O3)S1 [PI 3-KbInhibitor II],103 (inactive)
26,CCCCCC=CCC=CCC(O)C=CC=CCCCC(=O)O (stereo not drawn),96.8 (inactive)
27,Cl.O.O.c1ccc2c(c1)CN1CCCC1=N2 [Desoxypeganine],89.6 (inactive)
